Measurements reported in the supplement of paper PMC3334620.
The full ranking holds about 33,000 sequences; the median of “E-score (-0.5 to 0.5)” is about -0.011, and the highest 2% start at about 0.28. What follows is part of a selection rich in the highest values, with near analogues and random picks from the rest.

target: T1, Gcr1 (UniProt P07261); experiment: PBM E-score (8-mer binding enrichment) (E-score (-0.5 to 0.5)); higher = stronger / more preferred TF binding; settings: protein concentration: 100 nM; construct: GST-full length
T1 sequence: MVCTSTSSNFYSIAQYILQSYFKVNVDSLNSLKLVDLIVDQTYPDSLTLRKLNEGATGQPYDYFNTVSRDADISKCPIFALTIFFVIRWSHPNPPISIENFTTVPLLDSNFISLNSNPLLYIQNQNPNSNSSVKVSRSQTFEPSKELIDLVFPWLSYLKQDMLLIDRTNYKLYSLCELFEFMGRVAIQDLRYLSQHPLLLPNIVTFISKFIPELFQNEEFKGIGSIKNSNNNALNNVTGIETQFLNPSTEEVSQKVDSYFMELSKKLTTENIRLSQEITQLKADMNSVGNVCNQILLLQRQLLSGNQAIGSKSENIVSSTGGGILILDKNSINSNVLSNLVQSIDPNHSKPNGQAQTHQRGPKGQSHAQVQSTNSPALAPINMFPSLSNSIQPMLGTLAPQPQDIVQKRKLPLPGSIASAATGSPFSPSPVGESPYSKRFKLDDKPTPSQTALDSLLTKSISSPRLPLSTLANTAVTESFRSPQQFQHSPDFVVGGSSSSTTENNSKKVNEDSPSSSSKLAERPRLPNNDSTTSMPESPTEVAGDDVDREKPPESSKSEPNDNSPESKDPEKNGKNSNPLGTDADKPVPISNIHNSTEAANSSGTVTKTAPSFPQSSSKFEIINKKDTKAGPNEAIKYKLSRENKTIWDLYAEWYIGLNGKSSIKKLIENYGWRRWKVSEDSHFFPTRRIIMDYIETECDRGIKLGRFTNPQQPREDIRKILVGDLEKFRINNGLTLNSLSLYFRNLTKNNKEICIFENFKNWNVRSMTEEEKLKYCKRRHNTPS
Summary of the method: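 Full-length yeast transcription factors or their DNA-binding domains, GST-tagged and expressed with PURExpress, were applied at about 100-200 nM to universal all-10-mer Agilent arrays. These arrays had been made double-stranded by primer extension on fresh or once-stripped slides. Detection used fluorescent anti-GST, normalisation used masliner, and E-scores for ungapped eight-base words pooled with reverse complements came from the Universal PBM Analysis Suite.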

Row | Sequence | PBM E-score
1 | GGGGCACC | 0.351
2 | AACGGGGA | -0.00775
3 | AGCTTCAA | 0.0987
4 | CGGGAGAC | 0.036
5 | CTGGAACA | -0.0357
6 | TAAGAAGA | 0.243
7 | CCTTCCAG | 0.0686
8 | ACGGCTGC | -0.014
9 | ACAGCAGT | -0.0218
10 | AATAATGA | 0.0865
11 | ACCCTGCG | -0.0486
12 | CTTTAGGA | 0.249
13 | AGGCACCA | 0.136
14 | TGCTCCCA | -0.0935
15 | ACGGCTCA | -0.123
16 | CCAGCAGC | 0.272
17 | ACATCCAG | 0.251
18 | AATTTTGG | 0.287
19 | GAAGCTAA | 0.312
20 | ATTCAGGG | 0.123
21 | CTAACCAG | 0.0668
22 | ACAAGAAA | 0.155
23 | GTTTATAA | 0.129
24 | AGCAAACT | 0.0882
25 | AAGAGAGC | -0.276
26 | ATGTCTAA | -0.0649

Row | Sequence | PBM E-score
27 | ACAGCAGA | -0.0557
28 | AGAATTCC | 0.164
29 | ATTAGCTG | 0.107
30 | AGCGTCTA | 0.307
31 | CGGAACCG | 0.18
32 | CAGGTCAA | -0.173
33 | TCTGCCCA | -0.249
34 | CCAGCTTC | 0.333
35 | CACGCAGC | 0.295
36 | CGACGCCC | 0.287
37 | ACATCCCC | 0.0757
38 | ATCCCATG | -0.0862
39 | AGCACCAC | 0.235
40 | AGGAGCCC | 0.294
41 | TAATTGAA | 0.228
42 | CAATTCCA | 0.0815
43 | CCGCTTCG | 0.0926
44 | CAAATCGG | 0.0561
45 | AATCGCAA | 0.0343
46 | AGTGAGAC | -0.352
47 | ACTGGAAC | 0.301
48 | ACTGCTAA | -0.0287
49 | AATGGTGG | -0.00912
50 | GGAAGGCA | 0.0904
51 | CCCCAGAG | -0.0817
52 | ATAGCATC | 0.0848

Row | Sequence | PBM E-score
53 | ACTGCAAG | -0.185
54 | GGGCGCTA | 0.32
55 | ACCGAACG | 0.0306
56 | CGGTTCCA | 0.189
57 | CGGGCACA | -0.0928
58 | AGCTTATG | 0.0485
59 | GTAAAGGA | 0.149
60 | CGAACCAA | -0.0751
61 | ATGAACAC | 0.0906
62 | CTCAATCA | 0.119
63 | AGACGAAT | 0.0336
64 | CCGCAACA | -0.0641
65 | ATTTTTGG | 0.186
66 | CACCAGAA | 0.15
67 | GAACCCCC | 0.0349
68 | CGGATCAG | 0.11
69 | AGGAACCA | 0.203
70 | CCGTTAGG | 0.0609
71 | GAACCGGA | 0.183
72 | ACTTCCAT | 0.145
73 | ACCGTTAA | -0.119
74 | AGATGCCC | 0.108
75 | AATGCTAA | 0.206
76 | GCGTCCAC | 0.339
77 | ATTAGTGG | 0.388
78 | AGTGGTGG | 0.305

Row | Sequence | PBM E-score
79 | AGACCTCC | -0.282
80 | CCTATAGA | 0.286
81 | CTGGAATA | 0.259
82 | CCTGTGAG | -0.218
83 | CAACTTAC | -0.127
84 | AACCAGAT | 0.228
85 | GCTTCCAC | 0.42
86 | AGCTAGAG | -0.226
87 | ACTACAAC | 0.0309
88 | CGCTTCAG | 0.0898
89 | AAAACCGT | 0.0768
90 | GCGAAGCC | 0.1
91 | CTTGGTGC | 0.116
92 | ACTTCCAA | 0.303
93 | CGAAGCCC | 0.268
94 | CTGGCTTA | -0.159
95 | CTAGTGTA | 0.127
96 | CTCCGATC | -0.00026
97 | GATGCTGC | 0.276
98 | CGGGACCC | 0.306
99 | AGGCGCCA | 0.268
100 | CGACATTA | 0.306
101 | GGACGCCC | 0.441
102 | ATCCGGAA | 0.26
103 | CGTGGAAA | 0.0989
104 | ATCGTGGA | 0.148

Row | Sequence | PBM E-score
105 | CGGGATAA | 0.0532
106 | GGCGCCCC | 0.308
107 | AGGGATGC | 0.098
108 | GATTAGGA | 0.169
109 | GATCCTGA | 0.0899
110 | CGGGCAGA | -0.0209
111 | CACAGGAA | 0.118
112 | ACTGGATA | 0.108
113 | ATTAAAAG | 0.239
114 | ATAGGAAG | 0.414
115 | CGTATCTC | 0.0698
116 | GTGCTACA | -0.119
117 | AAGAAAGG | -0.125
118 | CGCGAGTC | -0.109
119 | CCAGAAAA | 0.335
120 | TATACGCA | 0.285
121 | CAGTACCA | 0.0486
122 | ATTGGAAG | 0.363
123 | CCGATTCA | -0.00017
124 | AAAGACTC | -0.195
125 | AAGAAGAA | 0.303
126 | CTGGGTGC | 0.244
127 | ACTGCACC | 0.014
128 | ACTCTAAT | -0.029
129 | AGTGGCAA | 0.088
130 | GGGCGCCA | 0.403

Row | Sequence | PBM E-score
131 | GAATCCCC | 0.0893
132 | CAGCTTCG | 0.328
133 | CTGGCGCC | 0.319
134 | ATGGCGCG | 0.116
135 | CCGGCATA | 0.0787
136 | CAGGTATC | 0.311
137 | GGCTTTCA | -0.109
138 | CAGCTTCC | 0.457
139 | CTGCACAG | -0.0453
140 | CTTCCTCA | 0.264
141 | TACTGGAA | 0.446
142 | AACAATCC | -0.0423
143 | AAATCTGG | 0.292
144 | ATTCCGAA | 0.147
145 | GATCCCAC | 0.235
146 | CTCTGCGC | -0.22
147 | ATCAGCGG | 0.00888
148 | TAGGCGCA | 0.225
149 | AGGCGTAA | 0.0474
150 | AAAGTGGA | 0.24
151 | AAAGCCTC | -0.0619
152 | AGGTATCG | 0.019
153 | GAAGCGCA | 0.129
154 | ACGAAGCT | 0.399
155 | GACTGGCA | -0.0492
156 | AAACCCGG | 0.0332

Row | Sequence | PBM E-score
157 | CGAAATAG | 0.131
158 | GAAGCTAC | 0.323
159 | ATAGCTGA | -0.0965
160 | ATTGCGGG | -0.0146
161 | GGAAACCC | 0.106
162 | CATGGTGC | 0.0809
163 | ATGCTAGG | -0.0494
164 | CGGAATTC | 0.242
165 | AGAACCCA | 0.234
166 | TTTCCAAA | 0.178
167 | CATTTGGC | -0.0265
168 | CCAGGTAA | -0.0543
169 | TATAAGGA | 0.124
170 | ACGGGGGC | -0.08
171 | TGAAGCCA | -0.0656
172 | CAATCGAG | 0.00485
173 | ATTCCTAG | -0.0289
174 | AGCCGTGG | -0.108
175 | AATTAGGG | -0.012
176 | AATACAAT | -0.0331
177 | ACGAAGAA | -0.0157
